Among the data in the supplement of paper PMC10127200 are Euclidean distance values, retold here.

Structures are written as SMILES. Where a name gives a salt, the structure may show the parent alone.

Assay in all cases: Euclidean distance of Cell Painting phenotypic profile (signed KS, 77 features) to DMSO centroid (dimensionless distance); 5 or 10 uM (library dependent); higher = stronger phenotypic change vs DMSO (phenoactivity)
Details in all cases: 48 h

The test system of assay [1] is 786-O. In short, it runs like this: (§1)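 At 10 or 5 uM, as set by the library, and 0.1% DMSO final, compounds were applied for 48 h to five cancer lines and one healthy fibroblast line. Stained cells were imaged confocally at 20X in 9 fields per well, and Harmony extracted 77 features scored as signed Kolmogorov-Smirnov statistics against vehicle wells on the same plate. Profiles underwent plate-position correction, correlation weighting and replicate averaging at the top dose. Phenoactivity is the Euclidean distance from each such profile to the median vehicle profile.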

Assay [2] concerns A549. In short, it runs like this: as §1
Assay [3] concerns DU145. The procedure, abridged: as §1
Assay [4] deals with FB. In short, it runs like this:
as §1

Assay [5] concerns HEPG2. In short, it runs like this: as §1
Assay [6] deals with OVCAR4. In short, it runs like this:
as §1

As to `CC(=O)Oc1cc2c(s1)CCN(C(C(=O)C1CC1)c1ccccc1F)C2` (stereo not given) [Prasugrel Hydrochloride], the Euclidean distance came to 0.877 in assay [1]; 0.726 in assay [2]; 0.888 in assay [3]; 0.495 in assay [4]; 0.448 in assay [5]; 0.803 in assay [6].

As for `C#C[C@]1(O)CC[C@H]2[C@@H]3CCC4=Cc5oncc5C[C@]4(C)[C@H]3CC[C@@]21C` [Danazol], the Euclidean distance came out at 1.02 in assay [1]; 1.02 in assay [2]; 1.43 in assay [3]; 0.594 in assay [4]; 1.3 in assay [5]; 1.02 in assay [6].

Take `CCCS(=O)(=O)N[C@H]1C[C@@H](N(C)c2ncnc3[nH]ccc23)C1`: the Euclidean distance in assay [1] came to 0.905; in assay [2] it was 1.03; in assay [3], 1.02; in assay [4] it was 1.03; in assay [5], 0.71; in assay [6] it was 1.17.

As for `COc1cc(NC(=O)c2ccccn2)ccc1Cl`, the Euclidean distance was found to be 1.08 in assay [1]; 0.966 in assay [2]; 0.845 in assay [3]; 1.02 in assay [4]; 0.638 in assay [5]; 1.19 in assay [6].

Regarding `CC(=O)O[C@]1(C(C)=O)CC[C@H]2[C@@H]3C=C(Cl)C4=CC(=O)[C@@H]5C[C@@H]5[C@]4(C)[C@H]3CC[C@@]21C` [Cyproterone Acetate], the Euclidean distance in assay [1] was 1.3; in assay [2] it was 0.841; in assay [3], 0.95; in assay [4] it was 0.862; in assay [5] it was 1.95; in assay [6], 0.974.

In the case of `Cc1onc(-c2ccccc2Cl)c1C(=O)N[C@@H]1C(=O)N2[C@@H]1SC(C)(C)[C@@H]2C(=O)O` [Cloxacillin Sodium], the Euclidean distance in assay [1] is 0.711; in assay [2] it was 0.744; in assay [3], 0.6; in assay [4], 0.941; in assay [5], 1.02; in assay [6] it was 1.39.

Take `Nc1ccc(O)c(C(=O)O)c1` [Mesalamine]: the Euclidean distance in assay [1] was 1.49; in assay [2], 0.636; in assay [3] it was 2.08; in assay [4] it was 1.06; in assay [5], 0.538; in assay [6], 1.24.

`c1ccc2c(c1)CCCC2C1=NCCN1` (stereo not given) [Tetryzoline]: the Euclidean distance in assay [1] came to 1.41; in assay [2], 0.369; in assay [3], 0.804; in assay [4], 1.09; in assay [5] it was 0.572; in assay [6], 0.896.

Consider `O=C(Nc1ccc(Cl)cc1)Nc1ccc(Cl)c(Cl)c1` [Triclocarban], for which the Euclidean distance in assay [1] turned out to be 2.18; in assay [2], 3.14; in assay [3], 1.62; in assay [4] it was 1.74; in assay [5], 3.53; in assay [6], 2.98.

`CC(C)C[C@H](NC(=O)[C@@H](COC(C)(C)C)NC(=O)[C@H](Cc1ccc(O)cc1)NC(=O)[C@H](CO)NC(=O)[C@H](Cc1c[nH]c2ccccc12)NC(=O)[C@H](Cc1cnc[nH]1)NC(=O)[C@@H]1CCC(=O)N1)C(=O)N[C@@H](CCCNC(=N)N)C(=O)N1CCC[C@H]1C(=O)NNC(N)=O` [Goserelin Acetate]: the Euclidean distance worked out at 1.49 in assay [1]; 0.535 in assay [2]; 2.39 in assay [3]; 0.568 in assay [4]; 0.784 in assay [5]; 1.07 in assay [6].

On to `O=C(NOCC1CC1)c1ccc(F)c(F)c1Nc1ccc(I)cc1Cl`, for which the Euclidean distance in assay [1] is 2.48; in assay [2] it was 3.7; in assay [3] it was 2.78; in assay [4], 2.12; in assay [5], 2.22; in assay [6] it was 2.06.

For `C[C@]12CC[C@@H]3c4ccc(O)cc4CC[C@H]3[C@@H]1CCC2=O` [Estrone], the Euclidean distance in assay [1] amounted to 0.82; in assay [2], 0.907; in assay [3] it was 0.761; in assay [4], 1.21; in assay [5], 0.472; in assay [6], 0.764.

Consider `CCS(=O)(=O)N1CCN(c2ccc(Nc3ncc(C(N)=O)c(NC4CC4)n3)cc2)CC1`, for which the Euclidean distance in assay [1] turned out to be 2.57; in assay [2], 3.03; in assay [3] it was 3.16; in assay [4] it was 2.62; in assay [5] it was 2.51; in assay [6], 3.39.

As for `N#CSc1cc(SC#N)c(N)nc1N`, the Euclidean distance in assay [1] is 0.526; in assay [2] it was 2.18; in assay [3] it was 0.906; in assay [4] it was 1.25; in assay [5], 1.27; in assay [6], 1.14.

Take `OCc1c[nH]c2ccccc12` [Indole-3-carbinol]: the Euclidean distance in assay [1] came out at 1.05; in assay [2], 1.17; in assay [3], 0.838; in assay [4], 0.767; in assay [5], 0.598; in assay [6], 1.05.
